About 410 targets per protein were measured; listed, in parts, are those with the strongest signals and a random draw of the rest.
Assays:
Assay in all cases: glycan array binding signal (z-score within array); higher = stronger binding
Settings in all cases: glycan notation: IUPAC condensed, linker removed
[1] = molecular target: Fuc(a1-2)Gal(b1-3)GlcNAc(b1-3)Gal(b1-4)Glc
How it was run: (§1)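 Glycan array data were curated from 3228 arrays in the Consortium for Functional Glycomics database and kept only where the protein sequence was available. Glycan names were converted to IUPAC-condensed notation, and columns mapping to the same glycan were averaged. The binding signal is a within-array Z-score, averaged across arrays of the same protein sequence at different concentrations or buffers and across linkers. Negative Z-scores can be read as non-binding.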

[2] = molecular target: Fuc(a1-2)Gal(b1-4)GlcNAc(b1-2)Man(a1-6)[Gal(b1-4)GlcNAc(b1-2)Man(a1-3)]Man(b1-4)GlcNAc(b1-4)GlcNAc
How it was run: as §1

[3] = molecular target: Fuc(a1-2)Gal(b1-4)GlcNAc(b1-3)Gal(b1-4)GlcNAc(b1-3)Gal(b1-4)GlcNAc
How it was run: as §1

[4] = molecular target: Fuc(a1-2)Gal(b1-4)GlcNAc6S
How it was run: as §1

[5] = molecular target: Fuc(a1-2)Gal6S(b1-4)GlcNAc
How it was run: as §1

[6] = molecular target: Fuc(a1-3)[Gal(b1-4)]GlcNAc
How it was run: as §1

[7] = molecular target: Gal(a1-3)Gal(b1-4)Glc
How it was run: as §1

[8] = molecular target: Gal(b1-3)GalNAc
How it was run: as §1

[9] = molecular target: Gal(b1-3)GlcNAc(b1-3)Gal(b1-4)Glc
How it was run: as §1

[10] = molecular target: Gal(b1-4)GlcNAc(b1-3)Gal(b1-4)Glc
How it was run: as §1

[11] = molecular target: GlcA(b1-3)Gal
How it was run: as §1

[12] = molecular target: GlcNAc(b1-3)[GlcNAc(b1-6)]Gal(b1-4)GlcNAc
How it was run: as §1

[13] = molecular target: GlcNAc(b1-4)GlcNAc(b1-4)GlcNAc(b1-4)GlcNAc(b1-4)GlcNAc(b1-4)GlcNAc
How it was run: as §1

[14] = molecular target: Man(a1-2)Man(a1-2)Man(a1-3)Man
How it was run: as §1

[15] = molecular target: Man(a1-3)[Man(a1-6)]Man
How it was run: as §1

[16] = molecular target: Man(b1-4)GlcNAc
How it was run: as §1

[17] = molecular target: Neu5Ac(a2-3)Gal(b1-4)[Fuc(a1-3)]GlcNAc(b1-6)[Gal(b1-3)]GalNAc
How it was run: as §1

[18] = molecular target: Neu5Ac(a2-6)Gal(b1-4)GlcNAc(b1-2)Man(a1-6)[GlcNAc(b1-2)Man(a1-3)]Man(b1-4)GlcNAc(b1-4)GlcNAc
How it was run: as §1

[19] = molecular target: Neu5Ac(a2-3)Gal(b1-3)GlcNAc(b1-3)GalNAc
How it was run: as §1

[20] = molecular target: Neu5Ac(a2-3)Gal(b1-4)GlcNAc(b1-3)Gal(b1-4)GlcNAc(b1-3)Gal(b1-4)GlcNAc
How it was run: as §1

[21] = molecular target: Neu5Ac(a2-3)Gal(b1-4)[Fuc(a1-3)]GlcNAc
How it was run: as §1

[22] = molecular target: Neu5Ac(a2-3)Gal6S(b1-4)GlcNAc
How it was run: as §1

[23] = molecular target: Neu5Ac(a2-6)Gal(b1-4)GlcNAc(b1-2)Man(a1-6)[Gal(b1-4)GlcNAc(b1-2)Man(a1-3)]Man(b1-4)GlcNAc(b1-4)GlcNAc
How it was run: as §1

[24] = molecular target: Neu5Ac(a2-6)Gal(b1-4)GlcNAc(b1-3)Gal(b1-4)[Fuc(a1-3)]GlcNAc(b1-3)Gal(b1-4)[Fuc(a1-3)]GlcNAc
How it was run: as §1

[25] = molecular target: Neu5Gc(a2-6)GalNAc
How it was run: as §1

[26] = molecular target: Fuc(a1-2)[Gal(a1-3)]Gal(b1-3)GlcNAc
How it was run: as §1

[27] = molecular target: Fuc(a1-2)[Gal(a1-3)]Gal(b1-4)Glc
How it was run: as §1

[28] = molecular target: Gal(b1-3)Gal(b1-4)GlcNAc
How it was run: as §1

[29] = molecular target: Gal(b1-4)GalNAc(b1-3)[Fuc(a1-2)]Gal(b1-4)GlcNAc
How it was run: as §1

[30] = molecular target: Gal(b1-4)GlcNAc(b1-3)Gal(b1-4)GlcNAc
How it was run: as §1

[31] = molecular target: Gal3S(b1-3)GlcNAc
How it was run: as §1

[32] = molecular target: Gal6S(b1-4)Glc6S
How it was run: as §1

[33] = molecular target: Gal6S(b1-4)GlcNAc
How it was run: as §1

[34] = molecular target: GalNAc(b1-3)Gal
How it was run: as §1

[35] = molecular target: GlcNAc(b1-4)GlcNAc
How it was run: as §1

[36] = molecular target: Man(a1-2)Man(a1-3)Man
How it was run: as §1

[37] = molecular target: Man(a1-2)Man(a1-3)[Man(a1-2)Man(a1-6)]Man(a1-6)[Man(a1-2)Man(a1-2)Man(a1-3)]Man(b1-4)GlcNAc(b1-4)GlcNAc
How it was run: as §1

[38] = molecular target: Neu5Ac(a2-3)Gal(b1-3)GlcNAc
How it was run: as §1

[39] = molecular target: Neu5Ac(a2-3)Gal(b1-3)GlcNAc(b1-3)Gal(b1-3)GlcNAc
How it was run: as §1

[40] = molecular target: Neu5Ac(a2-3)Gal(b1-3)[Fuc(a1-4)]GlcNAc
How it was run: as §1

[41] = molecular target: Neu5Ac(a2-3)Gal(b1-3)[Neu5Ac(a2-3)Gal(b1-4)]GlcNAc
How it was run: as §1

[42] = molecular target: Neu5Ac(a2-3)Gal(b1-4)GlcNAc(b1-3)Gal(b1-4)[Fuc(a1-3)]GlcNAc
How it was run: as §1

[43] = molecular target: Neu5Ac(a2-3)Gal6S(b1-4)[Fuc(a1-3)]GlcNAc
How it was run: as §1

[44] = molecular target: Neu5Ac(a2-3)GalNAc
How it was run: as §1

[45] = molecular target: Neu5Ac(a2-6)Gal(b1-4)GlcNAc
How it was run: as §1

[46] = molecular target: Neu5Ac(a2-6)Gal(b1-4)GlcNAc(b1-3)Gal(b1-4)GlcNAc
How it was run: as §1

B1: TbCVNHOa (Tuber borchii), Q5MK11 (protein)
chain: MSYADSSRNAVLTNGGRTLRAECRNADGNWVTSELDLDTCIGNPNGFLGWGMQNFSHSSEDIKLEEGGRKLTCRPKTVDGGFRERQGIDLNRIQNVNGRLVFQ
In the case of B1, the “glycan array binding signal (z-score)” value [1] is reported as 1.94, the “glycan array binding signal (z-score)” value [2] is reported as -0.642 and the “glycan array binding signal (z-score)” value [3] is reported as -0.116. For the same binder, the “glycan array binding signal (z-score)” value [4] was 0.067, the “glycan array binding signal (z-score)” value [5] was 0.327 and the “glycan array binding signal (z-score)” value [6] was -0.024. For the same binder, the “glycan array binding signal (z-score)” value [7] was 1.45, the “glycan array binding signal (z-score)” value [8] was -0.24 and the “glycan array binding signal (z-score)” value [9] was 2.76. The “glycan array binding signal (z-score)” value [10] was 1.38, the “glycan array binding signal (z-score)” value [11] was -0.018 and the “glycan array binding signal (z-score)” value [12] was 0.219. For the same binder, the “glycan array binding signal (z-score)” value [13] was -0.762, the “glycan array binding signal (z-score)” value [14] was 5.14 and the “glycan array binding signal (z-score)” value [15] was -0.273. For the same binder, the “glycan array binding signal (z-score)” value [16] was -0.533, the “glycan array binding signal (z-score)” value [17] was 0.487 and the “glycan array binding signal (z-score)” value [18] was -0.034.

B2: Gal 3 (Homo sapiens), P17931 (protein)
chain: MADNFSLHDALSGSGNPNPQGWPGAWGNQPAGAGGYPGASYPGAYPGQAPPGAYPGQAPPGAYHGAPGAYPGAPAPGVYPGPPSGPGAYPSSGQPSAPGAYPATGPYGAPAGPLIVPYNLPLPGGVVPRMLITILGTVKPNANILDFQRGNDVAFHFNPRFNENNRRVIVCNTKLDNNWGREERQSVFPFESGKPFKIQVLVEPDHFKVAVNDAHLLQYNHRVKKLNEISKLGISGDIDLTSASYTMI
B2 was tested, and the “glycan array binding signal (z-score)” value [19] was -0.375, the “glycan array binding signal (z-score)” value [20] was 3.82 and the “glycan array binding signal (z-score)” value [21] was -0.39. The “glycan array binding signal (z-score)” value [22] was -0.387, the “glycan array binding signal (z-score)” value [23] was -0.391 and the “glycan array binding signal (z-score)” value [24] was -0.386. For the same binder, the “glycan array binding signal (z-score)” value [25] was -0.392.

B3: mLPHN-1 (Mus musculus), Q80TR1 (protein)
chain: MARLAAALWSLCVTTVLVTSATQGLSRAGLPFGLMRRELACEGYPIELRCPGSDVIMVENANYGRTDDKICDADPFQMENVQCYLPDAFKIMSQRCNNRTQCVVVAGSDAFPDPCPGTYKYLEVQYDCVPYIFVCPGTLQKVLEPTSTHESEHQSGAWCKDPLQAGDRIYVMPWIPYRTDTLTEYASWEDYVAARHTTTYRLPNRVDGTGFVVYDGAVFYNKERTRNIVKYDLRTRIKSGETVINTANYHDTSPYRWGGKTDIDLAVDENGLWVIYATEGNNGRLVVSQLNPYTLRFEGTWETGYDKRSASNAFMVCGVLYVLRSVYVDDDSEAAGNRVDYAFNTNANREEPVSLAFPNPYQFVSSVDYNPRDNQLYVWNNYFVVRYSLEFGPPDPSAGPATSPPLSTTTTARPTPLTSTASPAATTPLRRAPLTTHPVGAINQLGPDLPPATAPAPSTRRPPAPNLHVSPELFCEPREVRRVQWPATQQGMLVERPCPKGTRGIASFQCLPALGLWNPRGPDLSNCTSPWVNQVAQKIKSGENAANIASELARHTRGSIYAGDVSSSVKLMEQLLDILDAQLQALRPIERESAGKNYNKMHKRERTCKDYIKAVVETVDNLLRPEALESWKDMNATEQVHTATMLLDVLEEGAFLLADNVREPARFLAAKQNVVLEVTVLNTEGQVQELVFPQEYPSENSIQLSANTIKQNSRNGVVKVVFILYNNLGLFLSTENATVKLAGEAGTGGPGGASLVVNSQVIAASINKESSRVFLMDPVIFTVAHLEAKNHFNANCSFWNYSERSMLGYWSTQGCRLVESNKTHTTCACSHLTNFAVLMAHREIYQGRINELLLSVITWVGIVISLVCLAICISTFCFLRGLQTDRNTIHKNLCINLFLAELLFLVGIDKTQYEVACPIFAGLLHYFFLAAFSWLCLEGVHLYLLLVEVFESEYSRTKYYYLGGYCFPALVVGIAAAIDYRSYGTEKACWLRVDNYFIWSFIGPVSFVIVVNLVFLMVTLHKMIRSSSVLKPDSSRLDNIKSWALGAIALLFLLGLTWAFGLLFINKESVVMAYLFTTFNAFQGVFIFVFHCALQKKVHKEYSKCLRHSYCCIRSPPGGTHGSLKTSAMRSNTRYYTGTQSRIRRMWNDTVRKQTESSFMAGDINSTPTLNRGTMGNHLLTNPVLQPRGGTSPYNTLIAESVGFNPSSPPVFNSPGSYREPKHPLGGREACGMDTLPLNGNFNNSYSLRSGDFPPGDGGPEPPRGRNLADAAAFEKMIISELVHNNLRGASGGAKGPPPEPPVPPVPGVSEDEAGGPGSADRAEIELLYKALEEPLLLPRAQSVLYQSDLDESESCTAEDGATSRPLSSPPGRDSLYASGANLRDSPSYPDSSPEGPNEALPPPPPAPPGPPEIYYTSRPPALVARNPLQGYYQVRRPSHEGYLAAPSLEGPGPDGDGQMQLVTSL
With B3 the “glycan array binding signal (z-score)” value [1] was 0.213, the “glycan array binding signal (z-score)” value [26] was 15.8 and the “glycan array binding signal (z-score)” value [27] was -0.219. For the same binder, the “glycan array binding signal (z-score)” value [28] was 0.16, the “glycan array binding signal (z-score)” value [8] was 0.025 and the “glycan array binding signal (z-score)” value [29] was 1.66. The “glycan array binding signal (z-score)” value [30] was -0.105, the “glycan array binding signal (z-score)” value [31] was 2.08 and the “glycan array binding signal (z-score)” value [32] was 1.13. For the same binder, the “glycan array binding signal (z-score)” value [33] was 1.27, the “glycan array binding signal (z-score)” value [34] was 0.793 and the “glycan array binding signal (z-score)” value [35] was -0.282. For the same binder, the “glycan array binding signal (z-score)” value [36] was -0.173, the “glycan array binding signal (z-score)” value [37] was 0.551 and the “glycan array binding signal (z-score)” value [38] was 0.014. The “glycan array binding signal (z-score)” value [39] was -0.317, the “glycan array binding signal (z-score)” value [40] was 0 and the “glycan array binding signal (z-score)” value [41] was -0.26. The “glycan array binding signal (z-score)” value [20] was -0.433, the “glycan array binding signal (z-score)” value [42] was -0.402 and the “glycan array binding signal (z-score)” value [43] was -0.065. For the same binder, the “glycan array binding signal (z-score)” value [44] was 0.587, the “glycan array binding signal (z-score)” value [45] was 0.157 and the “glycan array binding signal (z-score)” value [18] was -0.261. The “glycan array binding signal (z-score)” value [46] was -0.422 and the “glycan array binding signal (z-score)” value [25] was 1.3.

— the supplement of paper PMC8728848
